HepG2 viability – qHTS for Inhibitors of TGF-b: Cytotox Counterscreen; AID 588856, 2011; HepG2 CAGA-GFP viability, ATP luminescence, 18 h; 410,000 tested, 0.76% active; Potency, µM (highest dose often 46.1 µM), without a hit: at the highest dose activity change, negative = cytotoxicity, usual class: cytotoxic; further: potency means the concentration at half of the fitted maximal effect
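HepG2 CAGA-GFP cells (1000/well, DMEM with 1% FBS) received compound, then TGF-beta at 500 pg/mL final, and were incubated 18 hours at 37 degrees C. Viability was read by CellTiter-Glo luminescence. Media-only wells were set as complete cell-killing and DMSO as no toxicity.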
IL1B secr inh – qHTS for Inhibitors of Inflammasome Signaling: IL-1-beta AlphaLISA Primary Screen; AID 743279, 2014; activity change, % at 57.5 µM; THP-1 LPS/ATP IL-1B secretion, AlphaLISA, 16 h; stronger effect = lower value; 360,000 tested, 4.7% active; in the data active means activity change below about -50%; inconclusive means mostly about -30% to -49%; further: on the % scale 0 is the no-effect control and ±100 the full control effect
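THP-1 cells pretreated 1 hr with compounds (up to 57.5 uM final), then stimulated with LPS (250 ng/mL final) plus ATP (1.25 mM final); secreted IL-1B measured by AlphaLISA after 16 hr, decreased signal indicating inhibition.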
TDP1 cell noCPT – qHTS for Inhibitors of human tyrosyl-DNA phosphodiesterase 1 (TDP1): qHTS in cells in absence of CPT; DT40 Tdp1-/- hTDP1 cells, no CPT, ATP luminescence, 48 h; Potency, µM (highest dose often 46.2 µM), for inactives: at the highest dose activity change, negative = growth inhibition, hits mostly inhibitors; 420,000 tested, 15% active; AID 686978, 2013; further: potency means the concentration at half of the fitted maximal effect; on the % scale 0 is the no-effect control and ±100 the full control effect; nearly all actives have a fitted effect of over 55% in size
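Chicken DT40 Tdp1-/- cells stably complemented with human TDP1 were seeded at 400 cells/well with DMSO in place of 20 nM camptothecin. After compound pinning, cells grew at least 48 hr at 37 °C; viability read by CellTiter-Glo luminescence.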
TGFb SMAD3 inh – qHTS for Inhibitors of TGF-b; HepG2 CAGA-GFP TGF-b/SMAD3 reporter, GFP fluorescence, 18 h; TGF-beta stimulated, 500 pg/mL final; Potency, µM (series often up to 46.1 µM), inactives show top-dose activity, negative = inhibition, usual class: inhibitors; 410,000 tested, 1.2% active; AID 588855, 2011; further: potency means the concentration at half of the fitted maximal effect; on the % scale 0 is the no-effect control and ±100 the full control effect; nearly all actives have a fitted effect of over 65% in size
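GFP signal (ex488/em500-530) from TGF-beta-stimulated HEPG2 CAGA-GFP cells, 500 pg/mL final, 18 h at 37 degrees C in DMEM plus 1% FBS, normalized to unstimulated and DMSO-stimulated controls.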
TDP1 cell CPT – qHTS for Inhibitors of human tyrosyl-DNA phosphodiesterase 1 (TDP1): qHTS in cells in presence of CPT; chicken DT40 Tdp1-/-;hTDP1 cells + 20 nM CPT, ATP luminescence, 48 h; Potency, µM (top dose mostly 46.2 µM), for inactives: at the highest dose activity change, negative = growth inhibition, most hits filed as inhibitors; 420,000 tested, 12% active; AID 686979, 2013; further: potency means the concentration at half of the fitted maximal effect; on the % scale 0 is the no-effect control and ±100 the full control effect; nearly all actives have a fitted effect of over 55% in size
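Chicken DT40 Tdp1-/- cells stably complemented with human TDP1 were seeded at 400 cells/well in medium containing 20 nM camptothecin, exposed to pin-transferred compounds, and grown at 37 °C for at least 48 hr. Viability was read as ATP luminescence.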
TDP1 inh – qHTS Assay for Inhibitors of Tyrosyl-DNA Phosphodiesterase (TDP1). recombinant TDP1, AlphaScreen DNA substrate cleavage. Potency, µM (titrated, usually from 130 µM), inactives show at the highest dose activity change, negative = inhibition, usual class: inhibitors. 350,000 tested, 0.28% active; further: potency means the concentration at half of the fitted maximal effect; on the % scale 0 is the no-effect control and ±100 the full control effect; nearly all actives have a fitted effect of over 40% in size
Target sequence (Q9NUW8 whole entry, looked up): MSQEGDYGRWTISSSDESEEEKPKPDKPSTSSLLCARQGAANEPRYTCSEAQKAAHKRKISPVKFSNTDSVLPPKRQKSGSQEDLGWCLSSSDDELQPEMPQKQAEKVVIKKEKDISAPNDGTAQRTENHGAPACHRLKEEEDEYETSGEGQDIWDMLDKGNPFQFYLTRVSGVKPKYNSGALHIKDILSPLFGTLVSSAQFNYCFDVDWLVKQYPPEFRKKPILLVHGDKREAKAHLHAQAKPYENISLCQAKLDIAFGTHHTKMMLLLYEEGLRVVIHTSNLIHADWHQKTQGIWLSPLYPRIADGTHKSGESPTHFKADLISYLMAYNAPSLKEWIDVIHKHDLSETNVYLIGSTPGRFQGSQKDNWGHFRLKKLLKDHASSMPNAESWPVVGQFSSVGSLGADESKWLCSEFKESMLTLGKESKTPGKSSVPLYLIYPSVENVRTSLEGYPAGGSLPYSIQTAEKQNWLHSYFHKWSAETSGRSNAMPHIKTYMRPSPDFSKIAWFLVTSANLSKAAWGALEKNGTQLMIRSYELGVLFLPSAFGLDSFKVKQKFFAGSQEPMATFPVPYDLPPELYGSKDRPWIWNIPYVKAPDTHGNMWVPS
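Recombinant E. coli-expressed Tdp1 (1 nM) preincubated with compound 15 min at RT, then 5'-biotin/3'-phosphotyrosine-FITC DNA substrate (15 nM) added for 5 min. AlphaScreen beads (10 ug/ml) added, 10 min RT; tyrosine-FITC cleavage read as signal loss.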
* = called active by the depositor; i = inactive; u = inconclusive; x = no result shown; [ ] = remark or other dose. Sampled rows, rich in hits. Any-hit rate of the full collection: about 19%. Unless noted, the call rests on the fitted dose curve; in most records, active means well fitted curve in the direction sought with a large enough effect; inconclusive means small, poorly fitted or top-dose-only effect, or another doubt; inactive means no such curve, though single readings can be large; an effect the other way counts as inactive or inconclusive.

SMILES	HepG2 viability	IL1B secr inh	TDP1 cell noCPT	TGFb SMAD3 inh	TDP1 cell CPT	TDP1 inh
COC(=O)C1CCN(C(=O)c2ccc3nc(-c4cccc(OC)c4)oc3c2)CC1	-30%	8	-28%	-27%	-25%	6%
N#Cc1ccc(NC(=S)NCCN2CCOCC2)cc1	-10%	1	-9%	-1%	-14%	-5%
Cc1onc(-c2c(F)cccc2Cl)c1C(=O)OCC(=O)NC(c1ccccc1)c1ccccc1	-1%	-27	u	18%	u	0%
Cc1ccc(NC(=O)Nc2ccno2)cc1	-6%	-13	16µM*	-18%	u	1%
CCOC(=O)C(C)N1C(=O)S/C(=C/c2cc(C)n(-c3ccccn3)c2C)C1=O (stereo not given)	-16%	-28	16µM*	1%	u	8%
CCn1c(SCC(=O)Nc2nc(-c3ccc(C)cc3)cs2)nnc1-c1ccccc1	-17%	-55*	18µM*	u	u	3%
COc1ccc(C)cc1NC(=O)N1CCC(CN2CCC(C)CC2)CC1	0%	x	1%	3%	1%	-10%
COc1nc(=O)n(C2OC(CO)C(O)C2O)cc1C (stereo not given)	-3%	4	3%	-1%	-3%	x
CCOC(=O)[C@]12CCC=C1N(Cc1ccc(Cl)cc1Cl)C(=O)[C@H](CC(=O)N1CCSCC1)C2	x	-23	16µM*	x	23µM*	x
CC(C(=O)NCCS(=O)(=O)c1ccc(Br)cc1)S(=O)(=O)c1ccc(Cl)cc1 (stereo not given)	-29%	-50*	u	0%	-2%	x
COc1ccc(N2CCN(c3ncnc4c3cnn4-c3ccc(C)c(Cl)c3)CC2)cc1	-3%	x	-12%	3%	-11%	0%
CCC(=O)N1CCc2cc(Br)cc(S(=O)(=O)N3CCC(C(=O)N(CC)CC)CC3)c21	1%	x	u	1%	0%	-2%
Cc1cccc(N2CCN(C(=O)c3ccc4c(c3)c(C)c(C)n4C)CC2C)c1 (stereo not given)	1%	-23	21µM*	u	16µM*	13%
NC(=O)CC(NC(=O)c1cccc(Br)c1)c1ccc(N2CCN(c3ccc(F)cc3)CC2)c([N+](=O)[O-])c1 (stereo not given)	-16%	-1	13µM*	-32%	23µM*	x
COc1ccc(CN2CC(=O)N3[C@H]4c5ccccc5OC[C@@H]4[C@H](c4ccccc4)[C@]3(C)C2=O)cc1	-3%	-15	16µM*	-1%	u	2%
C=Cc1ccc(CN2C(=O)N(c3cccc(Cl)c3)S(=O)(=O)c3ccccc32)cc1	-22%	x	u	-20%	12µM*	3%
O=C1N=C(N2CCCC2C(=O)O)S/C1=C\c1ccco1 (stereo not given)	-3%	-1	18µM*	7%	8.2µM*	x
NC(N)=NC(N)=Nc1cccc(Cl)c1	4%	-19	21µM*	11%	u	10%[56.1 µM]
c1ccc(CNc2c3ccccc3nc3ccccc23)cc1	-11%	-100*	18µM*	u	13µM*	x
Cc1ccc2c(c1)nnn2C1CCN(CC(=O)N(c2ccccc2)c2ccccc2)CC1	-51%	u	13µM*	u	13µM*	x
C=CCCC/C=C(/C)C(OCc1ccc(OC)cc1)C(CC/C=C(\C)C(N)=O)OC (stereo not given)	x	x	x	x	x	2%[21 µM]
CN1CCN(CCCNC(=O)c2ccc3c(Cl)c4c(nc3c2)CCCC4)CC1	-44%	-56*	21µM*	11µM*	u	1%
CC(=O)Nc1cccc2ncccc12	0%	5	-1%	-13%	7%	-3%
Cc1c(C(=O)O)sc(S(=O)(=O)N2CCN(C(=O)Cc3ccc(F)cc3)CC2)c1C(=O)O	-27%	0	-22%	u	-12%	-4%[56.1 µM]
COCCN1Cc2cccc(C(=O)Nc3ccc(-c4nc5ccccc5[nH]4)cc3)c2C1=O	-1%	-17	-26%	0%	-23%	1%
SMILES	HepG2 viability	IL1B secr inh	TDP1 cell noCPT	TGFb SMAD3 inh	TDP1 cell CPT	TDP1 inh
CCOC(=O)c1c(C)nc2sc(C(=O)Nc3ccccc3)c(N)c2c1-c1ccc(OC)cc1	-7%	-5	15µM*	-5%	u	-7%
CCOC(=O)c1c(NC(=O)c2ccc(S(=O)(=O)N(CCOC)CCOC)cc2)sc2c1CC(C)(C)NC2(C)C	-61%	x	u	11µM*	u	5%
O=C(NCCc1ccccc1)c1cc(-c2ccccc2)c(N2CCOCC2)s1	-2%	u	16µM*	u	u	x
COC(=O)N[C@H](C(=O)N[C@@H](Cc1ccccc1)[C@@H](O)CN(Cc1ccc(-c2ccccn2)cc1)NC(=O)[C@@H](NC(=O)OC)C(C)(C)C)C(C)(C)C	x	x	-12%	x	-17%	x
COc1ccc(N2C(=O)CC(NNc3nc4ccccc4s3)C2=O)cc1 (stereo not given)	-16%	16	0%	4%	-6%	0%
NC(=O)c1cc2c(s1)-c1cc(Cl)ccc1SC2	-29%	-5	-28%	19%	1%	x
CC(C)CCN1C(N(C)C)=NC[C@@H]1C	-23%	-15	5%	8%	9%	-1%
COc1cccc(CN2CCC2(C)C(=O)Nc2cnc3ccccc3c2)c1F (stereo not given)	-15%	0	18µM*	0%	u	x
Clc1ccc(OCCNCCc2ccccc2)cc1	-53%	-53*	u	u	u	x
CCCC(=O)c1cc(F)c(N2CCOCC2)cc1C	-18%	-5	-13%	0%	-11%	3%
O=c1c(O)c(-c2ccc(O)cc2)oc2cc(O)ccc12	x	x	30µM*	x	27µM*	14%
COc1ccc(OCc2nc(N)nc(Nc3ccccc3)n2)cc1	-4%	-20	u	0%	-25%	4%
Clc1ncnc2scc(-c3ccccc3)c12	0%	-70*	u	0%	u	-1%
COc1ccc(NC(=O)Cn2cc(C(=O)c3ccccc3OC)c(=O)c3ccc(C)nc32)cc1OC	-11%	x	u	-16%	-19%	0%
CC(=O)N(\C=C/C=C/C=C1\Sc2ccccc2C1=O)c1ccccc1	-3%	2	13µM*	u	29µM*	2%

High-throughput results (PubChem)
